Source: PubChem BioAssay
Sampled rows, rich in hits. Any-hit rate of the full collection: about 11%.
PNC assembly inh: blocks assembly of the perinucleolar compartment; activity change (PNC), negative = inhibition, % at 10 µM; AID 2417; PC3M PTB-GFP, PNC prevalence imaging, 16 h; active compounds read low; hit rate 3.1% among 140,000;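 active = readout at or below -70, meaning at least 70% loss of cells showing the perinucleolar compartment, a nuclear body marking cancer cells; inconclusive = readout between -30 and a set limit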;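 note: plate controls were DMSO wells for no effect and camptothecin positive control wells for full effect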
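Read-out is percentage of cells bearing a perinucleolar compartment, from automated 20x imaging of fixed, Hoechst-stained PC3M PTB-GFP cells. Cells were seeded 4 h, then exposed 16 h to compound (23 nl of library stock) in duplicate plates.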
HPGD block: blocks human HPGD enzyme activity; purified HPGD, NADH fluorescence kinetic, PGE2 substrate; hit rate 4.3% among 150,000; Potency, µM, for inactives: top-dose activity change, negative = inhibition, hits mostly inhibitors; AID 894; note: potency is the fitted concentration of half-maximal effect
Target sequence (P15428 whole entry, looked up): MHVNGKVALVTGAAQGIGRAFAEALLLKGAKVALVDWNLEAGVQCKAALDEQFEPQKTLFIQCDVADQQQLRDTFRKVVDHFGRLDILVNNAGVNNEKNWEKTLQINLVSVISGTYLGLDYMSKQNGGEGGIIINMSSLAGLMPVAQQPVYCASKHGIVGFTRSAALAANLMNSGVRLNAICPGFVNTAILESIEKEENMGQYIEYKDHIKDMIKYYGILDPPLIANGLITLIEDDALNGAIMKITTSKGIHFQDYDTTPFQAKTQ
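20 nM HPGD preincubated 15 min at room temperature with compound in 50 mM Tris-HCl pH 8, 0.01% Tween 20. Started with 1 mM NAD+ and 30 uM prostaglandin E2; NADH fluorescence (360/450 nm) read 5 times over 30-s intervals, last minus first.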
ALDH1A1 block: ALDH1A1 (human) enzyme inhibition | P00352 | hit rate 7.3% among 220,000 | Purified ALDH1A1, NADH fluorescence, propionaldehyde substrate | Potency, µM (series often up to 75.3 µM), without a hit: top-dose activity, negative = inhibition, hits mostly inhibitors;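 note: potency is the fitted concentration of half-maximal effect; plate controls were no enzyme wells and a reference inhibitor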
* hit, by the source's call; u = inconclusive; x = no result given; ! = a repeat was not active; [ ] = another dose, or the depositor's remark. Unless noted, calls come from the whole dose curve; as a rule, active = well fitted inhibition curve with a large enough effect (not every such curve was filed as active); inconclusive = small, poorly fitted or top-dose-only effect, or another doubt; inactive = no such curve, though single readings can be large or run the other way. Unless noted, % is set by controls: 0 for no effect and ±100 for the full control effect.

SMILES | PNC assembly inh | HPGD block | ALDH1A1 block
CC1=CC(=O)c2ccccc2C1=O | -25 | u | 14µM*!
COC(=O)C1(CC(C)C)C=C2C(=C(C(C)C)C(=O)C2C)CN1 (stereo not drawn) | x | u | 35µM*
CNC(=O)c1sc(-c2ccc(Cl)cc2)nc1C | -90* | -10% | 7%
O=C(CNc1ccc(Oc2ccccc2)cc1)N1CCOCC1 | 61 | -27% | u
CC(c1nccs1)N(C)c1nc2nonc2nc1N(C)C (stereo not drawn) | x | x | -7%
CCOc1ccc(S(=O)(=O)NCCCN2CCOCC2)cc1 | -4 | -17% | 2%
Cc1ccc(CN2CCN(Cc3cc(=O)c4ccccc4[nH]3)CC2CCO)o1 (stereo not drawn) | x | x | 18µM*
COc1ccc(-c2noc(CCC(=O)N(C)c3cccc(C)c3)n2)cc1 | 1 | -23% | 3%
Cc1cc(C)cc(C(=O)/C=C2\NC(=O)CS2)c1 | 1 | u | -3%
CC(=O)N(C(C)=O)S(=O)(=O)c1ccc(N=NN2CCCCC2)cc1 | 186 | -16% | -3%
O=C1NC(=S)S/C1=C\c1coc2ccccc2c1=O | x | x | 8.9µM*
O=C(CCn1c(=S)oc2ccccc21)N1CCCCC1 | x | x | -6%
CCCCC/C=C\CC1OC1C/C=C\C/C=C\CCCC(=O)O (stereo not drawn) | x | -12% | 3%
O=C(CN1C(=O)S/C(=C/c2ccncc2)C1=O)N1CCOCC1 | u | 1% | 25µM*
O=C(/C=C/c1ccccc1Cl)Nc1ccc(Cl)cn1 | x | x | 4%
COc1ccc2nc(NC(=O)C3CCCN(S(=O)(=O)c4cccc5nonc45)C3)sc2c1 (stereo not drawn) | -100* | -16% | -6%
CN(C)C(=O)[C@]1(C)C[C@H]1[C@H](NC(=O)CNC(=O)[C@@H]1CCCN1C(=O)[C@]1(C)C[C@H]1[C@H](NC(=O)OCc1ccccc1)c1ccccc1)c1ccccc1 | x | -12% | u
O=C(COc1cccnc1[N+](=O)[O-])Nc1cccc(S(=O)(=O)N2CCCCC2)c1 | u | -25% | u
Cc1cccc(CSc2nnc3c(n2)[nH]c2ccccc23)c1 | x | x | 10%
COC(=O)C1(C)C=C2C(=C(c3ccccc3)C(=O)C2C)CN1 (stereo not drawn) | x | -3% | u
CCCCC1OC23CCCCC2C(C#N)(C#N)C1(C#N)C(=N)O3 (stereo not drawn) | u | u | 1.8µM*
Cc1cccc2nc(CSc3nnnn3-c3ccccc3)cn12 | 7 | 2% | 10µM*
COC(=O)c1cc(S(=O)(=O)N2CCOCC2)ccc1Sc1ccccc1N | u | -22% | u
Cc1cc(=O)[nH]c(Nc2ccc(C(=O)OC(C)C)cc2)n1 | 9 | -9% | -14%
Cc1cc(NC(=O)CSc2nc3ccsc3c(=O)n2Cc2ccccn2)n[nH]1 | -16 | -14% | -26%
SMILES | PNC assembly inh | HPGD block | ALDH1A1 block
Cc1nnc(SCc2cccs2)[nH]c1=O | -15 | -10% | 10%
Cc1ccccc1N(CC(=O)NC1CCCC1)C(=O)C1(C)CC(=O)N=C2C=CC=CN21 (stereo not drawn) | -116* | u | u
Cc1ccc(S(=O)(=O)NC(=O)c2ccc(-c3ccc(C)c4ccccc34)o2)cc1 | 35 | u | u
Cc1cc(NC(=O)c2cc3ncc(Br)cn3n2)no1 | u | -3% | -3%
C[n+]1ccccc1/C=N\O | x | -1% | -9%[20.9 µM]
CCCn1nc(C(=O)Nc2ccc(S(=O)(=O)Nc3nccs3)cc2)c2ccccc2c1=O | 3 | -8% | u
Cc1cc(NC(=O)C2CC2)ncc1NC(=O)c1ccccn1 | x | x | -11%
COc1ccccc1NS(=O)(=O)c1cccc(C(=O)N/N=C/c2ccc3c(c2)OCCO3)c1 | u | -6% | u
CCCN1CCN(CCCNC(=O)Cn2nc(-c3ccccc3)ccc2=O)CC1 | 0 | -8% | 1%
CCCc1nnc(SCc2ccc(OCC)cc2)n1N | -18 | 28µM* | -1%
COC(=O)C1=C(C(=O)OC)[C@@H]2N(C)c3ccccc3[C@@]23C[C@@H](C(=O)OC)N(S(=O)(=O)c2c(C)noc2C)C3=N1 | x | -6% | 7%[13.5 µM]
COc1cc(NC(=S)NC(=O)c2ccc(C(C)(C)C)cc2)ccc1NC(=O)c1cccs1 | -115* | -9% | 12µM*
CCn1c(=O)c([N+](=O)[O-])c(NCCN(C)C)c2ccccc21 | x | x | 11µM*
